In PubChem BioAssay (NCATS):
Unmarked numbers belong to inactive results. Records with an inconclusive call do not appear. Where a call stands in place of a potency, no number is given. Calls of active or inactive are those of the source. Unless noted, calls follow the shape of the dose curve; as a rule, active = well fitted curve in the direction sought with a large enough effect; inconclusive = small, poorly fitted or top-dose-only effect, or another doubt; inactive = no such curve, though single readings can be large; an effect the other way counts as inactive or inconclusive.

Assays:
[1] = target: Lysosomal acid glucosylceramidase (Homo sapiens) (UniProt P04062); assay: Glucocerebrosidase-p2 (AID 348; in the data active = potency below about 10 µM; also: potency is read from the fitted curve at half-maximal effect); details: purified GBA, blue fluorogenic substrate, 40 min
Procedure, shortened: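 Compounds titrated from 0.6 nM upwards against 0.2 nM enzyme in pH 5.9 citric acid/KH2PO4, taurocholate, tween-20; blue fluorogenic substrate 80 uM, 40 min room temperature, stopped and read Ex 365/Em 440 for AC50.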

[2] = AP1 Signaling Pathway (AID 357; active = well fitted curve in either direction with a large enough effect, not every such curve was filed as active;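 also: ME-180 reporter cells stimulated with EGF at its EC50 level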); details: ME-180 AP-1-bla reporter, EGF-induced, beta-lactamase ratio, 5 h; at 7.69 µM (top of the series) unless noted
Procedure, shortened: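 In this screen, ME-180 cells in Opti-MEM with 0.5% dialyzed FBS received EC50 EGF and compound titrations for 5 h. AP-1 reporter beta-lactamase was detected via CCF4 ratio, giving AC50 for positive and negative modulators.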

[3] = target: Cytochrome P450 1A2 (Homo sapiens) (UniProt P05177); assay: p450-cyp1a2 (AID 410; calls by dose curve; also: potency is read from the fitted curve at half-maximal effect)
Procedure, shortened: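 20nM CYP1A2 with 100uM Luciferin-ME (at Km) in 100mM KPO4; compound preincubated 10 min, NADPH regeneration added, 60 min at room temperature. Luciferin quantified by luminescence after detection reagent; normalized to 57 uM furafylline.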

[4] = Stat Signaling Pathway (AID 446; active = well fitted curve in either direction with a large enough effect, not every such curve was filed as active;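 also: ME-180 cervical cancer cells given 40 pM IL-6 alongside compound; SIE-controlled beta-lactamase reporter measured as 460/530 nm FRET emission ratio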); details: ME-180 SIE beta-lactamase reporter, IL-6 stimulated, 5 h; at 7.69 µM (top of the series) unless noted
Procedure, shortened: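 ME-180 SIE-bla cells; overnight plating; cpd + IL-6 40 pM, 5 h, 37 C; LiveBLAzer 2.5 h RT; 460/530 nm emission ratio. Normalized to 300 pM IL-6 and 125 nM JAK inhibitor controls.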

[5] = target: Glucocorticoid receptor (Homo sapiens) (UniProt P04150); assay: GR-GFP Redistribution (AID 450;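 active = compounds whose dose series gives a full or clear partial fitted curve of increased nuclear translocation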; also: potency is read from the fitted curve at half-maximal effect); details: U2OS GR-GFP nuclear translocation, laser cytometry, 2 h
[6] = target: Glucocorticoid receptor (Homo sapiens) (UniProt P04150); assay: GR-EFC Redistribution (AID 451; calls by dose curve; also: potency is read from the fitted curve at half-maximal effect); details: CHO-K1 GR-EFC translocation, beta-gal luminescence, 2 h
Procedure, shortened: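 Translocation of GR-ED fusion to nuclear EA restores b-gal, read by luminescence after 1 h room-temperature detection. Engineered CHO-K1 biosensor cells, 1,000/well, exposed 2 h at 37 C to titrations up to 46 uM final.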

[7] = target: Mitogen-activated protein kinase 10 (Mus musculus) (UniProt Q61831); assay: JNK3 AlphaScreen Assay (AID 530; active = well fitted curve in either direction with a large enough effect, not every such curve was filed as active;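 also: kinase came from lysate of stimulated human HepG2 cells; signal reports phosphorylation of biotinylated GST-cJun 1-79 at Ser73 with 10 µM ATP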)
Procedure, shortened: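 Compound titrations were preincubated 15 minutes at room temperature with substrate, antibody and pre-activated JNK3-containing HepG2 lysate. Reactions were started with 10 uM ATP and stopped with EDTA-containing bead buffer for AlphaScreen detection.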

[8] = target: 3',5'-cyclic-AMP phosphodiesterase 4B (Homo sapiens) (UniProt Q07343); assay: qHTS Assay for Inhibitors of PDE-IV (AID 607; active = well fitted activation curve with a large enough effect in the main read-out, with a control signal flat, not every such curve was filed as active; also: potency is read from the fitted curve at half-maximal effect)
Procedure, shortened: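 ACTOne HEK293 cells carry a modified cAMP-gated CNG channel and express endogenous PDE4; plated 1000 cells/well, compounds up to 22.9 uM final. Membrane-potential dye fluorescence (ex 535/em 590) was read; parental cells received 10 uM forskolin + 100 uM RO 20-1724.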

[9] = target: Cytochrome P450 3A4 (Homo sapiens) (UniProt P08684); assay: qHTS Assay for Activators of Cytochrome P450 3A4 (AID 885); also: nearly all actives have a fitted effect of over 65% in size
Procedure, shortened: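 20nM CYP3A4 + 25uM Luciferin-PPXE (=KM), 200mM KPO4; cpd 10 min RT; NADPH regen, 60 min RT; stop w/ detection buffer, 20 min; luminescence. Normalized to 57 uM ketoconazole.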

[10] = target: Dual specificity protein kinase CLK4 (Homo sapiens) (UniProt Q9HAZ1); assay: qHTS Assay for Inhibitors of CDC-like Kinase 4 (Kinase-Glo Assay) (AID 1770); also: nearly all actives have a fitted effect of over 65% in size; also: potency is read from the fitted curve at half-maximal effect
Procedure, shortened: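 Substrate mix (RS peptide 100 uM, ATP 1 uM) dispensed, compound pinned in, then Clk4 added to 25 nM final. Incubated 4.5 h at RT; Kinase-Glo reagent added, luminescence read after 5 min.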

[11] = target: Dual specificity protein kinase CLK4 (Homo sapiens) (UniProt Q9HAZ1); assay: qHTS Assay for Inhibitors of CDC-like Kinase 4 (ADP-Glo Assay) (AID 1771); also: nearly all actives have a fitted effect of over 70% in size; also: potency is read from the fitted curve at half-maximal effect
Procedure, shortened: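 25 nM Clk4 with 100 uM RS repeat peptide and 1 uM ATP (final) in buffer with 2 mM MgCl2, 0.5 mM EGTA, 2.5 mM DTT, 0.01% Triton X-100; 1 h at room temperature; ADP-Glo luminescence for ADP formed.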

[12] = target: Dual specificity protein kinase CLK4 (Homo sapiens) (UniProt Q9HAZ1); assay: qHTS Assay for Inhibitors of CDC-like Kinase 4 (ADP-FP Assay) (AID 1795);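 also: recombinant human CLK4 phosphorylating RS repeat peptide at 1 µM ATP; nearly all actives have a fitted effect of over 60% in size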
Procedure, shortened: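 Clk4 6.25 nM; RS peptide 100 uM; ATP 1 uM; 25 mM Tris pH 7.5, 10 mM MgCl2; 1 h reaction. ADP detected via antibody/orange tracer FP displacement; TG003 positive control.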

[13] = target: Ubiquitin carboxyl-terminal hydrolase 1 (Homo sapiens) (UniProt O94782); assay: Inhibitors of USP1/UAF1: Pilot qHTS (AID 504865);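 also: rhodamine fluorescence freed from ubiquitin-rhodamine substrate followed over time; top concentration of the series differs between compounds; nearly all actives have a fitted effect of over 35% in size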
Procedure, shortened: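 In 50mM HEPES pH 7.8 containing 0.5mM EDTA, 1mM TCEP, 0.1 mg/ml BSA and 0.01% Tween-20, 1nM USP1/UAF1 is exposed to compound for 15 min, then Ub-Rho (150nM final) is added and fluorescence is read over time.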

[14] = Primary qHTS for small molecule stabilizers of the endoplasmic reticulum resident proteome: Secreted ER Calcium Modulated Protein (SERCaMP) assay (AID 1508630)
Procedure, shortened: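 GLuc-SERCaMP-expressing SH-SY5Y cells, pretreated 16 h with compound, are challenged with thapsigargin to empty ER calcium stores; after 4 h, coelenterazine is added directly to the medium and luminescence is imaged.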

[15] = target: Rap guanine nucleotide exchange factor 3 (Homo sapiens) (UniProt O95398); assay: Confirmatory qHTS for agonist of cAMP-regulated guanine nucleotide exchange factor 3 (EPAC1) (AID 1645881);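 also: EPAC1 catalysed release of BODIPY-GDP from Rap1B seen as fluorescence loss; nearly all actives have a fitted effect of over 75% in size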
[16] = target: Rap guanine nucleotide exchange factor 4 (Homo sapiens) (UniProt Q8WZA2); assay: Confirmatory qHTS for agonist of cAMP-regulated guanine nucleotide exchange factor 4 (EPAC2) (AID 1645884);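 also: nucleotide exchange releases bodipy-GDP from Rap1 and this lowers its fluorescence; nearly all actives have a fitted effect of over 65% in size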; also: potency is read from the fitted curve at half-maximal effect
[17] = target: Rap guanine nucleotide exchange factor 4 (Homo sapiens) (UniProt Q8WZA2); assay: Confirmatory qHTS for antagonist of cAMP-regulated guanine nucleotide exchange factor 4 (EPAC2) (AID 1645885); also: nearly all actives have a fitted effect of over 25% in size
[18] = NFAT Signaling Pathway (AID 444; active = well fitted curve in either direction with a large enough effect, not every such curve was filed as active;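 also: carbachol stimulus at about its EC50 of 1 µM final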); details: Jurkat NFAT-bla M1, carbachol, beta-lactamase ratio, 5 h; at 7.69 µM (top of the series) unless noted
Procedure, shortened: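 Read-out: CCF4 FRET ratio (460 nm/530 nm) after 1 h RT dye loading, used for %activity and AC50 from titration series. Cells: Jurkat NFAT-β-lactamase/M1 line, treated with compound plus 1 uM carbachol for 5 h, 37 °C.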

[19] = target: Rap guanine nucleotide exchange factor 3 (Homo sapiens) (UniProt O95398); assay: Confirmatory qHTS for antagonist of cAMP-regulated guanine nucleotide exchange factor 3 (EPAC1) (AID 1645880); also: nearly all actives have a fitted effect of over 55% in size
Procedure, shortened: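 Nucleotide exchange uses 100 nM EPAC1, 250 nM RAP1B-BODIPY-GDP and 50 uM GDP, with compounds in a concentration-titration series. After 5 min at room temperature, fluorescence (480 nm ex/540 nm em) is read every 5 min for 30 min. Data are normalized to control ATA and DMSO.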

Sequence of 3',5'-cyclic-AMP phosphodiesterase 4B (Homo sapiens) (Q07343 whole entry, looked up): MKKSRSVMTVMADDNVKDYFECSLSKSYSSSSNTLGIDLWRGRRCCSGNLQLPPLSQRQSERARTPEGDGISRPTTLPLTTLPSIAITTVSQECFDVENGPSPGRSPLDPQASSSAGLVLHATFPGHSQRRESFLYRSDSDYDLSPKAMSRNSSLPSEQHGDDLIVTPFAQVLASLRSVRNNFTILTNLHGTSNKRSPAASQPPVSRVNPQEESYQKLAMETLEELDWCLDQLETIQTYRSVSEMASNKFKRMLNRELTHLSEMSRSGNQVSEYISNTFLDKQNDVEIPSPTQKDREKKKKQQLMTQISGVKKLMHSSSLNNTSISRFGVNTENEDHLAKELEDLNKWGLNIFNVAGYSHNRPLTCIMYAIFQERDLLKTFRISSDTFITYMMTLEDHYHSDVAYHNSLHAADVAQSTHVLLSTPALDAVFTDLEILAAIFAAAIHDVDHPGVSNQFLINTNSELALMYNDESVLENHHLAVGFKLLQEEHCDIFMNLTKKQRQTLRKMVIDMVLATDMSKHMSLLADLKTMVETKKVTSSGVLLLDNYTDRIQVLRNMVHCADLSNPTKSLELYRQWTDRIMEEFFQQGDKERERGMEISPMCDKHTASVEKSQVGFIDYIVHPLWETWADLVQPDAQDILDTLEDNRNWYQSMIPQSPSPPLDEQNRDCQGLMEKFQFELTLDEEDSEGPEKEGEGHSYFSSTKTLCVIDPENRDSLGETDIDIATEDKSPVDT
Sequence of Ubiquitin carboxyl-terminal hydrolase 1 (Homo sapiens) (O94782 whole entry, looked up): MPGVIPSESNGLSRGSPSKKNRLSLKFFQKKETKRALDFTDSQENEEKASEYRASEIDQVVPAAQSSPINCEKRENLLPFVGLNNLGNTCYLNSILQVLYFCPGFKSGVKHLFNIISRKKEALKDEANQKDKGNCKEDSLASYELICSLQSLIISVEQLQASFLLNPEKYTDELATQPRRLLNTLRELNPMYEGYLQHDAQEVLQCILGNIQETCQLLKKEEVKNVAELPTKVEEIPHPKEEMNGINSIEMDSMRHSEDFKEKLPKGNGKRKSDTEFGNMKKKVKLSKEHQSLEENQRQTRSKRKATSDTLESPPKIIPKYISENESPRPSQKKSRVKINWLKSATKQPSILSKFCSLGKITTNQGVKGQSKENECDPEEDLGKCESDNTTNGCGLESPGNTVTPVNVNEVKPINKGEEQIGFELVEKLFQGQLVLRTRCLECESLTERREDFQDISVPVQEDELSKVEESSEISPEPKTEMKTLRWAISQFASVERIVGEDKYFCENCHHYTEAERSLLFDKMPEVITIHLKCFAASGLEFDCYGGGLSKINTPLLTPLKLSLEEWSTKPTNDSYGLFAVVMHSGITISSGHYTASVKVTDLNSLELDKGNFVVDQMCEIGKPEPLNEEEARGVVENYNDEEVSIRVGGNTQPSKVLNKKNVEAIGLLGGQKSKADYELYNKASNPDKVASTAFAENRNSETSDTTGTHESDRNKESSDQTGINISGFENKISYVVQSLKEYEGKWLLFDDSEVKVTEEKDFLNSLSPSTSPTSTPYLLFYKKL
Sequence of Cytochrome P450 3A4 (Homo sapiens) (P08684 whole entry, looked up): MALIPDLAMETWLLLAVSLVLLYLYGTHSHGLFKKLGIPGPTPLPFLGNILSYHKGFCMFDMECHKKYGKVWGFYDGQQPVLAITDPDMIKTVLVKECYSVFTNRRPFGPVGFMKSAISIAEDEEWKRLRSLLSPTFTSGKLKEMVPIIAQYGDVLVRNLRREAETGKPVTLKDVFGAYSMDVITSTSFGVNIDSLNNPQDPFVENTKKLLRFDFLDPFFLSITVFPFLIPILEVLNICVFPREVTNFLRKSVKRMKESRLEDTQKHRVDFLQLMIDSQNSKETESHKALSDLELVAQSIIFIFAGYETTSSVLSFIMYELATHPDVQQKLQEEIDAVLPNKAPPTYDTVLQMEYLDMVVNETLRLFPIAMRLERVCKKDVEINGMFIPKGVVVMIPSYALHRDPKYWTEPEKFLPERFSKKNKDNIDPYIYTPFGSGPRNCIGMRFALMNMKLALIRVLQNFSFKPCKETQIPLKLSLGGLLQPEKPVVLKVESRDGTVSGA
Sequence of Glucocorticoid receptor (Homo sapiens) (P04150 whole entry, looked up, the tested form may be a part): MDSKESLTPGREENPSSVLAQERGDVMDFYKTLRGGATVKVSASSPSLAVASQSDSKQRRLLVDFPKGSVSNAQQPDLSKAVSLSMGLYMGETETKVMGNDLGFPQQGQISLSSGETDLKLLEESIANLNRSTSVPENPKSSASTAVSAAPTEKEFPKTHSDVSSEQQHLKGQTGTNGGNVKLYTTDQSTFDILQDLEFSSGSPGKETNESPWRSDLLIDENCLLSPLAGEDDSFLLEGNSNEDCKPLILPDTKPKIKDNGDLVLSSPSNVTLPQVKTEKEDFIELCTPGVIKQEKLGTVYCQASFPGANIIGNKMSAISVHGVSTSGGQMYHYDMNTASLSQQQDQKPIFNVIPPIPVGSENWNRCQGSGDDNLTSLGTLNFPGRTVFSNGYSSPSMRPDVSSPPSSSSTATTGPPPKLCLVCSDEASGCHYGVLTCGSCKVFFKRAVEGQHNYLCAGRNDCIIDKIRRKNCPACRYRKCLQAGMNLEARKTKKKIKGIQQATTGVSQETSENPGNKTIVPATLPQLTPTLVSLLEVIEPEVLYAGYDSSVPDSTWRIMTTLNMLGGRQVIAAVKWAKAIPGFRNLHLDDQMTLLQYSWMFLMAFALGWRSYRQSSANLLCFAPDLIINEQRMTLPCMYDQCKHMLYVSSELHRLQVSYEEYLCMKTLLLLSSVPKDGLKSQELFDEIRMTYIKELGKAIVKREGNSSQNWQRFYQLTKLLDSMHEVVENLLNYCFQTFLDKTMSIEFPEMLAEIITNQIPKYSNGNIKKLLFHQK
Sequence of Lysosomal acid glucosylceramidase (Homo sapiens) (P04062 whole entry, looked up): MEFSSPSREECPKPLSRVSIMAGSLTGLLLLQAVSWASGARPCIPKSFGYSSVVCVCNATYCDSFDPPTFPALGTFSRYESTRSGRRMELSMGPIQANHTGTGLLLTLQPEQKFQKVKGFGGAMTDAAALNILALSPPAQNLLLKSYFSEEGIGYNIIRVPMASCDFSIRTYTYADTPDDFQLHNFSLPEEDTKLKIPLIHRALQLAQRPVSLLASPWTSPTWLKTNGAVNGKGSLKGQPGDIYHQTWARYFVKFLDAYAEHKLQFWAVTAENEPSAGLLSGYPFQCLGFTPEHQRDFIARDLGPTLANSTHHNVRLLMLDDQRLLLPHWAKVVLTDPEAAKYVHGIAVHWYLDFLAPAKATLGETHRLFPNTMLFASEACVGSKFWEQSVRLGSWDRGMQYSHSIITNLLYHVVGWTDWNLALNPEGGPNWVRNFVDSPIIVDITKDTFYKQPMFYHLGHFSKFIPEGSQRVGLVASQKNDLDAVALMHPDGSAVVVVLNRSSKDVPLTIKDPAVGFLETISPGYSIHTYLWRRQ
Sequence of Rap guanine nucleotide exchange factor 4 (Homo sapiens) (Q8WZA2 whole entry, looked up): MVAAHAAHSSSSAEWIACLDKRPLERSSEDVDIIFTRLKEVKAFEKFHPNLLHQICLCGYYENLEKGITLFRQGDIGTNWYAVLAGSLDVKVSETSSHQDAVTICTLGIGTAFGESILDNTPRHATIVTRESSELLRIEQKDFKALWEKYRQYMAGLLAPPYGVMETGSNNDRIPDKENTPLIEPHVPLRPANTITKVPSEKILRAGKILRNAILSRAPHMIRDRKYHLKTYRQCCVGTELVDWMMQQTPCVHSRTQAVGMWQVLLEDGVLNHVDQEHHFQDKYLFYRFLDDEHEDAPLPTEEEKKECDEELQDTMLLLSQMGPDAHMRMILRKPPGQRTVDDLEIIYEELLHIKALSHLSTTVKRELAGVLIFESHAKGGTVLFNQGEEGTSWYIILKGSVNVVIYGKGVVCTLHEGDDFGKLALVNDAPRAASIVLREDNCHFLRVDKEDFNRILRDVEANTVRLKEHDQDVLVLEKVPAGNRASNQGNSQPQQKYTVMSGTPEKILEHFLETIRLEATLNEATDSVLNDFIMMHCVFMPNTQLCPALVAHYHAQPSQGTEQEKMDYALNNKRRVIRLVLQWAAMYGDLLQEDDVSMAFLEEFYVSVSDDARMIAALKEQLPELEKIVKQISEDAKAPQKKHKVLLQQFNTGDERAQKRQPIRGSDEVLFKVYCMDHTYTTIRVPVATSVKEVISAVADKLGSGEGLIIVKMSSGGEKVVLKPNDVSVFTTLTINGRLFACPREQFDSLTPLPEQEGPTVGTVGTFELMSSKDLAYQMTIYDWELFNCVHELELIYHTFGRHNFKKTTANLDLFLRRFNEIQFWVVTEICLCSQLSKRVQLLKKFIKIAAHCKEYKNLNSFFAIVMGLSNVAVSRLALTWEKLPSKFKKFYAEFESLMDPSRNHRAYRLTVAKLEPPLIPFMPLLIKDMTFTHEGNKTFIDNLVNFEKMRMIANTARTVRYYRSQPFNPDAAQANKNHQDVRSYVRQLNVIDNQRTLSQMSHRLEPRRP
Sequence of Cytochrome P450 1A2 (Homo sapiens) (P05177 whole entry, looked up): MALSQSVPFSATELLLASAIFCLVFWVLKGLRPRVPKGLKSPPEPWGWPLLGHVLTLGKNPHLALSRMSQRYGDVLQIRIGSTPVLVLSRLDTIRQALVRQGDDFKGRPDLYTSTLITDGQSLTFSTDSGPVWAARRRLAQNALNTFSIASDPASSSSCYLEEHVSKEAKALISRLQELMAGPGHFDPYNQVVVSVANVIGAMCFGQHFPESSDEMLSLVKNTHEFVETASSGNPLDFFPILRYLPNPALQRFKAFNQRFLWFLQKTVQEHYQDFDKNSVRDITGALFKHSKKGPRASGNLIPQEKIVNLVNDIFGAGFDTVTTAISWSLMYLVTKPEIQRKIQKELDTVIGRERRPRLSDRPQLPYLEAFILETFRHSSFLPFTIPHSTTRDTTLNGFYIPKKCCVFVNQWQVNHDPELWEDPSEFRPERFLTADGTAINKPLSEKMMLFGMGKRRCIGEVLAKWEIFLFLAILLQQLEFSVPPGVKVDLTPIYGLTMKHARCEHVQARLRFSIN

Structure (SMILES)	Potency [1]	activity change, negative = inhibition [2]	Potency [3]	activity, negative = inhibition [4]	Potency [5]	Potency [6]	Potency [7]	Potency [8]	Potency [9]	Potency [10]	Potency [11]	Potency [12]	Potency [13]	outcome [14]	Potency [15]	Potency [16]	Potency [17]	activity change, negative = inhibition [18]	Potency [19]
COc1ccc(CNc2nc(-c3ccc4c(c3)OCO4)nc3ccccc23)c(OC)c1	> 11.4 µM	0.828%	3.98 µM (active)	2.14%	> 46 µM	> 46 µM	inactive	inactive	inactive	inactive	inactive	inactive	inactive	inactive	inactive	inactive	inactive	–	–
COCCn1c(=O)c(-c2cc(F)cc(F)c2)nc2cnc(Nc3cccc(OC)c3)nc21	> 11.4 µM	-16%	2.51 µM (active)	-3.85%	> 9.22 µM	> 46 µM	inactive	inactive	inactive	–	–	–	–	inactive	inactive	–	inactive	-16.5%	inactive
COc1ccc(-n2c(=O)c(-c3cccs3)nc3cnc(Nc4cccc(OC)c4)nc32)cc1	> 11.4 µM	-24.6%	inactive	-11%	–	> 46 µM	inactive	–	inactive	–	–	–	–	inactive	–	–	inactive	–	inactive
COc1ccccc1CNc1nc(-c2cccc(C#N)c2)nc2ccccc12	> 11.4 µM	–	1.26 µM (active)	-22%	> 46 µM	> 46 µM	inactive	–	inactive	–	–	inactive	–	inactive	inactive	–	inactive	–	inactive
N#CCCn1c(=O)c(-c2ccc(Cl)cc2)nc2cnc(Nc3ccccc3)nc21	> 11.4 µM	-28%	–	-24.6%	> 9.22 µM	> 46 µM	inactive	inactive	–	inactive	–	inactive	inactive	inactive	–	79.3 µM (active)	inactive	–	inactive
COc1ccc(CNc2ncncc2-c2ccccc2C)c(OC)c1	> 11.4 µM	–	10 µM (active)	-4.15%	> 46 µM	> 46 µM	inactive	–	inactive	inactive	inactive	inactive	inactive	inactive	inactive	inactive	–	5.66%	inactive
O=c1c(-c2ccc(F)cc2)nc2cnc(Nc3ccccc3)nc2n1Cc1cccs1	> 11.4 µM	-11.9%	2 µM (active)	–	> 9.22 µM	> 46 µM	inactive	inactive	–	–	–	–	–	inactive	–	–	inactive	–	inactive
Cn1cc(-c2nc3cnc(N4CCOCC4)nc3n(CCC#N)c2=O)c2ccccc21	> 11.4 µM	-11.7%	–	-5.04%	> 9.22 µM	> 46 µM	inactive	inactive	–	–	inactive	inactive	inactive	inactive	–	–	inactive	-7.6%	inactive
COc1ccc(CNc2ncncc2-c2ccccc2C(F)(F)F)c(OC)c1	> 11.4 µM	-23.4%	15.8 µM (active)	2.4%	> 46 µM	> 46 µM	inactive	inactive	inactive	inactive	inactive	inactive	inactive	inactive	–	–	–	-7.18%	–
COCCn1c(=O)c(-c2ccc(Cl)cc2)nc2cnc(N3CCOCC3)nc21	> 11.4 µM	9.82%	1 µM (active)	9.52%	> 9.22 µM	> 46 µM	inactive	inactive	–	inactive	inactive	inactive	inactive	inactive	–	–	–	7.69%	–
COc1ncc2ncc(=O)n(C3CC3)c2n1	> 11.4 µM	-1.23%	10 µM (active)	6.59%	> 9.22 µM	> 46 µM	inactive	1.58 µM (active)	–	inactive	inactive	inactive	inactive	inactive	–	–	–	-8.58%	–
CN(Cc1ccco1)c1cc(-c2cccc(NS(C)(=O)=O)c2)ncn1	> 11.4 µM	10.2%	3.98 µM (active)	11.3%	> 46 µM	> 46 µM	inactive	inactive	inactive	11.2 µM (active)	8.91 µM (active)	inactive	inactive	inactive	–	–	–	-5.51%	–
COCCn1c(=O)c(-c2ccccc2)nc2cncnc21	> 11.4 µM	-9.61%	0.794 µM (active)	-10.2%	> 9.22 µM	> 46 µM	inactive	inactive	–	inactive	inactive	inactive	inactive	inactive	–	–	–	-5.89%	–
